Measurements as given in PubChem BioAssay.
Activity calls are given as the source filed them. Unless noted, the rule behind the calls is not given here.

Columns and labels:
[1] = tested on: XIP peptide (Xip251-270) binding; experiment: XIP fragment 251-270 binding compounds – biochemical, small-molecule microarray, fluorescence 635/667 nm, 0.1 µg/mL protein, primary screen (AID 1182); conditions: fluorescent protein binding, 635 nm, higher = more signal, called active from +8 up or from −8 down
[2] = tested on: XIP peptide (Xip251-270); experiment: compounds binding XIP fragment 251-270 – biochemical, small-molecule microarray, fluorescence 635/667 nm, 0.5 µg/mL protein, primary screen (AID 1183); conditions: fluorescence 635 nm, higher = more signal
[3] = blood-stage malaria parasite viability loss – strain 3D7, DAPI fluorescence, 100 nL, primary screen (AID 1184);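 note: parasites grown inside human red blood cells in medium with human serum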; conditions: P. falciparum 3D7 growth, 3 d, higher = more signal
[4] = target: Homeobox protein Hox-A13 (Mus musculus) (UniProt Q62424); experiment: disruptors of Hoxa13 oligonucleotide interaction – biochemical, fluorescence polarization, labeled oligonucleotide, primary screen (AID 1185); conditions: Hoxa13:DNA binding, 15 min, higher = more signal, called active from +8 up or from −8 down
[5] = blockers of DNA damage checkpoint Chk1 activation – imaging, HeLa, hydroxyurea, phospho-Chk1 antibody, percent positive cells, primary screen (AID 1186); conditions: hydroxyurea-induced phospho-Chk1 immunofluorescence imaging, higher = more signal
[6] = blockers of DNA damage checkpoint Chk1 activation – imaging, HeLa, hydroxyurea, phospho-Chk1 nuclear intensity, primary screen (AID 1187); conditions: hydroxyurea-induced phospho-Chk1 immunofluorescence imaging, higher = more signal

Sequence of Homeobox protein Hox-A13 (Mus musculus) (Q62424 whole entry, looked up): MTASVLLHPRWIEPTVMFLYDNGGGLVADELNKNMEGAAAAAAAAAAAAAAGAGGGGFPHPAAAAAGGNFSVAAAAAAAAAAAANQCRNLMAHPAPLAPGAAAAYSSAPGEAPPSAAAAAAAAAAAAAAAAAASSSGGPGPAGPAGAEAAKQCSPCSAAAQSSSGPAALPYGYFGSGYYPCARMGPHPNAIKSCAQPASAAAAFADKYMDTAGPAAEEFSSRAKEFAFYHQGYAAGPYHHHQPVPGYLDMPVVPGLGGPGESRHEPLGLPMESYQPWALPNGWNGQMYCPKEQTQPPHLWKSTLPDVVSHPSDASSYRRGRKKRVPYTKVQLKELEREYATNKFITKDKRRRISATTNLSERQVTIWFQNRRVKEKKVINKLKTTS

Compound	composite z-score [1]	composite z-score [2]	z-score [3]	z-score [4]	z-score [5]	z-score [6]
CCCCC(=C=CC[C@@H](O)c1cccc(OCCO)c1)CCO	-0.0509 (inactive)	0.106	-0.0161	-2.25 (inactive)	-0.875 (inactive)	-0.341 (inactive)
COc1ccc(NN2C(C(O)c3ccc(OC)cc3)C=CC3C(=O)N(C4CCCCC4)C(=O)C32)cc1 (stereo not drawn)	1.3 (inactive)	0.7	-0.346	-4.51 (inactive)	-1.28 (inactive)	-1.13 (inactive)
CC(C)=CCN(C(=O)C#Cc1ccccc1)[C@H](CO)c1ccccc1	-0.415 (inactive)	-0.0445	-1.83	-7.52 (inactive)	-0.956 (inactive)	-0.6 (inactive)
[N-]=[N+]=NCc1ccccc1C[C@]1(C(=O)N2CCCCC2)N=C(c2ccc(OCCCO)cc2)O[C@H]1c1ccccc1	0.404 (inactive)	0.779	-2.34	-4.35 (inactive)	-0.527 (inactive)	-0.286 (inactive)
C=C(/C(=C/C[C@@H](OC(C)=O)c1ccccc1OCCO)c1cc(C(=O)OC)ccc1OC)C(C)C	0.988 (inactive)	0.839	-2.8	-4.71 (inactive)	0.689 (inactive)	0.766 (inactive)
C=C(CCCC)C(=O)CC[C@H](OC(=O)c1cccnc1)c1ccc(CO)o1	0.437 (inactive)	0.769	-0.198	-5.27 (inactive)	0.242 (inactive)	0.136 (inactive)
COC(=O)[C@@]1(Cc2ccc(OC)cc2)[C@H]2c3cc(C(=O)N4CCCC4)n(CCc4ccc(OC)c(Br)c4)c3C[C@H]2CN1C(=O)c1ccccc1	-0.0245 (inactive)	-0.879	-1.17	-4.39 (inactive)	-0.299 (inactive)	-0.0792 (inactive)
[N-]=[N+]=NCc1ccccc1[C@H]1OC(c2ccc(OCCCO)cc2)=N[C@@]1(Cc1ccccc1)C(=O)N1CCOCC1	0.0472 (inactive)	0.667	-2.62	-3.37 (inactive)	-0.11 (inactive)	-0.185 (inactive)
